# Measurements from publication PMC7862700, “An all-to-all approach to the identification of sequence-specific readers for epigenetic DNA modifications on cytosine”.
# Key:
# Assay in all cases: DAPPL (digital affinity profiling via proximity ligation, sequencing); 10 mM Tris-HCl pH 7.5, 50 mM NaCl, 1 mM DTT, 4% glycerol, room temperature, 30 min; GST-TFs on glutathione beads, 16-mer random dsDNA library, 0.1% formaldehyde crosslink after washing; high values mean tight binding
# FLI1 = molecular target: T1, FLI1 (Homo sapiens, UniProt Q01543 1-452); settings: protein: recombinant; tags: N-terminal GST; dsDNA, one strand shown
# T1 sequence: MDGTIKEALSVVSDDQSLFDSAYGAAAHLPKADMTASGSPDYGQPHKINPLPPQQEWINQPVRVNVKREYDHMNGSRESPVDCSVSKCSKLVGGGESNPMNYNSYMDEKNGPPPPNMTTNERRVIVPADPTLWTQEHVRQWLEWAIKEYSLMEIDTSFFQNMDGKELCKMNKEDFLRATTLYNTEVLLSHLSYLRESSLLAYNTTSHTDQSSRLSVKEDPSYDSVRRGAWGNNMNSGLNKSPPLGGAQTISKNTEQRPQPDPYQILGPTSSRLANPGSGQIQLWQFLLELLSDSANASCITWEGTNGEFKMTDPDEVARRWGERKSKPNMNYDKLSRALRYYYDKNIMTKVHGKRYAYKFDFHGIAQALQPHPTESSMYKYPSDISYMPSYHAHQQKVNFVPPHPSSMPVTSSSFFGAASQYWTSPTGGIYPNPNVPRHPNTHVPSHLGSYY
# Summary of the method: (§1)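 The binding signal reported is, for every hexamer, its read frequency for a factor over its read frequency for the tag-only sample. Reads came from pools of yeast-expressed, GST-fused human transcription factors on glutathione beads, barcoded with DNA and mixed with that sample, which were incubated with 200 nmole of a random double-stranded 16-mer DNA library in Tris/NaCl/DTT/glycerol buffer at room temperature for 30 min. After washing, the pools were crosslinked with 0.1% formaldehyde, proximity-ligated with BsaI/T4 ligase for 1 h at 37 °C, PCR-amplified and sequenced on an Illumina NextSeq500.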
# ELK1 = molecular target: T2, ELK1 (Homo sapiens, UniProt P19419 1-428); settings: protein: recombinant; tags: N-terminal GST; dsDNA, one strand shown
# T2 sequence: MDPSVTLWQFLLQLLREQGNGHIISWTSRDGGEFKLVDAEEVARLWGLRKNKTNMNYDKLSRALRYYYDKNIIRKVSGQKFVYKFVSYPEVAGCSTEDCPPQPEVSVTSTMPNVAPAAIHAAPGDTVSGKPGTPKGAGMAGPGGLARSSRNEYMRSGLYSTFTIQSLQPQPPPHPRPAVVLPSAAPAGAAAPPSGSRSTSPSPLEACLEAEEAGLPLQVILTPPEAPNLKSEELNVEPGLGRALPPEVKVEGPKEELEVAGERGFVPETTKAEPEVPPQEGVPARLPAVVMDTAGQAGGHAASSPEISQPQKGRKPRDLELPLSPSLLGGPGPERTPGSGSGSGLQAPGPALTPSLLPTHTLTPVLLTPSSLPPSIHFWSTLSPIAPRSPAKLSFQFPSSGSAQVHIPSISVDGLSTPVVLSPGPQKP
# Summary of the method: as §1
# GABPA = molecular target: T3, GABPA (Homo sapiens, UniProt Q06546 1-454); settings: protein: recombinant; tags: N-terminal GST; dsDNA, one strand shown
# T3 sequence: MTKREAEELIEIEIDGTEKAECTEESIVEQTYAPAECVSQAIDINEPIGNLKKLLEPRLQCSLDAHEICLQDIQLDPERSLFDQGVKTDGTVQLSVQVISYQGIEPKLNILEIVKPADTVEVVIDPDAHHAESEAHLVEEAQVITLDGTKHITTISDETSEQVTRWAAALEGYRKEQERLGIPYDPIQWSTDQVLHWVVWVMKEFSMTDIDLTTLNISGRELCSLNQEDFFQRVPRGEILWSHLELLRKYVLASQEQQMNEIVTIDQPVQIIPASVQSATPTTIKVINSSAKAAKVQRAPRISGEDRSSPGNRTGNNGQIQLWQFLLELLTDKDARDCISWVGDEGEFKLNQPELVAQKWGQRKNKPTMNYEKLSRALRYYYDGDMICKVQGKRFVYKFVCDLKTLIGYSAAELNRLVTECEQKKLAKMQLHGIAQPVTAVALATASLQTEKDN
# Summary of the method: as §1
# ERG = molecular target: T4, ERG (Homo sapiens, UniProt P11308 1-479); settings: protein: recombinant; tags: N-terminal GST; dsDNA, one strand shown
# T4 sequence: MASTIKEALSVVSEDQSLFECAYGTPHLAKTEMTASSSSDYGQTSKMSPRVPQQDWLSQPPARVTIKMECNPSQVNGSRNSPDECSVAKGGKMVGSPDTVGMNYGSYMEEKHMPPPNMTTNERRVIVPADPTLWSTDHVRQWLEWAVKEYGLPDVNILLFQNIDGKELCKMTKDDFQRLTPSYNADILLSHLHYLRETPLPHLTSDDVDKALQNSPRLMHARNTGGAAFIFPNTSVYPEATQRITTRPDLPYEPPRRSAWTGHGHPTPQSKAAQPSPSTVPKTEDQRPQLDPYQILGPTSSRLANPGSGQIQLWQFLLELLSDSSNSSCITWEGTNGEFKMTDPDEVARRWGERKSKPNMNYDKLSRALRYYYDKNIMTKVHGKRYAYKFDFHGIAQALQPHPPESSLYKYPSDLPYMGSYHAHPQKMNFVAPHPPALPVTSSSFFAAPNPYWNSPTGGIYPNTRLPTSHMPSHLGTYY
# Summary of the method: as §1
# ELF1 = ELF1 (Homo sapiens, UniProt P32519 1-619); settings: protein: recombinant; tags: N-terminal GST; dsDNA, one strand shown
# Summary of the method: as §1
# EHF = molecular target: T5, EHF (Homo sapiens, UniProt Q9NZC4 1-300); settings: protein: recombinant; tags: N-terminal GST; dsDNA, one strand shown
# T5 sequence: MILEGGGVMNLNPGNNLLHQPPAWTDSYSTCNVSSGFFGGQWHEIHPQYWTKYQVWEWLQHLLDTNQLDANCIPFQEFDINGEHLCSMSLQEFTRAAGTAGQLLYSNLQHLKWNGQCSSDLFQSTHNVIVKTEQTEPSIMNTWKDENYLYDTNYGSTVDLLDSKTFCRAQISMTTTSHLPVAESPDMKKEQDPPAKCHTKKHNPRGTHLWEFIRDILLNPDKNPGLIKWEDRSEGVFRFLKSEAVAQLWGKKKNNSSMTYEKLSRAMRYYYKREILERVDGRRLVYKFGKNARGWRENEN
# Summary of the method: as §1
# SPI1 = SPI1 (Homo sapiens, UniProt P17947 1-270); settings: protein: recombinant; tags: N-terminal GST; dsDNA, one strand shown
# Summary of the method: as §1
# SPIB = SPIB (Homo sapiens, UniProt Q01892 1-262); settings: protein: recombinant; tags: N-terminal GST; dsDNA, one strand shown
# Summary of the method: as §1
# ELK3 = molecular target: T6, ELK3 (Homo sapiens, UniProt P41970 1-407); settings: protein: recombinant; tags: N-terminal GST; dsDNA, one strand shown
# T6 sequence: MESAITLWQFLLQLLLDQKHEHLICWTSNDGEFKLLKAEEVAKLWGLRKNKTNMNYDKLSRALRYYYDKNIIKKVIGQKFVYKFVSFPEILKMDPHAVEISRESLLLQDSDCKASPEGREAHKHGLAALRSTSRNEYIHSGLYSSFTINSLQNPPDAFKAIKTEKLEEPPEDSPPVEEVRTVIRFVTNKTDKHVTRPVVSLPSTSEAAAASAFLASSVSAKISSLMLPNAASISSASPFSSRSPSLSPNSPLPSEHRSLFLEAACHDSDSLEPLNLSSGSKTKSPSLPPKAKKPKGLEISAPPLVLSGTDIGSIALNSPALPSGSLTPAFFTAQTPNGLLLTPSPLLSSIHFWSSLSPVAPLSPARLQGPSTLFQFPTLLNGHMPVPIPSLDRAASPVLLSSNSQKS
# Summary of the method: as §1
# FEV = molecular target: T7, FEV (Homo sapiens, UniProt Q99581 1-238); settings: protein: recombinant; tags: N-terminal GST; dsDNA, one strand shown
# T7 sequence: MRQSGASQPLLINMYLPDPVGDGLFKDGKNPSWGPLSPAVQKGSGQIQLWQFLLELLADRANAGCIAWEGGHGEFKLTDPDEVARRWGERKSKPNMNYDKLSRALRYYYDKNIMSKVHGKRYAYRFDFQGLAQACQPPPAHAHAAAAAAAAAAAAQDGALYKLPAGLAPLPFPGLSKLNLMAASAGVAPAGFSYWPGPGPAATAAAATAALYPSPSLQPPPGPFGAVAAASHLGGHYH
# Summary of the method: as §1
# ETV5 = ETV5 (Homo sapiens, UniProt P41161 1-510); settings: protein: recombinant; tags: N-terminal GST; dsDNA, one strand shown
# Summary of the method: as §1
# HSF1 = HSF1 (Homo sapiens, UniProt Q00613 1-529); settings: protein: recombinant; tags: N-terminal GST; chain copies: 3; dsDNA, one strand shown
# Summary of the method: as §1
# SPIC = molecular target: T8, SPIC (Homo sapiens, UniProt Q8N5J4 1-248); settings: protein: recombinant; tags: N-terminal GST; dsDNA, one strand shown
# T8 sequence: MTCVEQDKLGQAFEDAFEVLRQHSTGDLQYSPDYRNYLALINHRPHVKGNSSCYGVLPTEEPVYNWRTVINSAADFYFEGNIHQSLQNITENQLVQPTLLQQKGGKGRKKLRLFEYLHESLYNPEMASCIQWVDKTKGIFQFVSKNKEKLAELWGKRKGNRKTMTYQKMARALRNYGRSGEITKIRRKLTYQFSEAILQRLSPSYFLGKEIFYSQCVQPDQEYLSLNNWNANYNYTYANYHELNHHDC
# Summary of the method: as §1
# ELF4 = ELF4 (Homo sapiens, UniProt Q99607 1-663); settings: protein: recombinant; tags: N-terminal GST; dsDNA, one strand shown
# Summary of the method: as §1
# ELK4 = molecular target: T9, ELK4 (Homo sapiens, UniProt P28324-2 1-405); settings: protein: recombinant; tags: N-terminal GST; dsDNA, one strand shown
# T9 sequence: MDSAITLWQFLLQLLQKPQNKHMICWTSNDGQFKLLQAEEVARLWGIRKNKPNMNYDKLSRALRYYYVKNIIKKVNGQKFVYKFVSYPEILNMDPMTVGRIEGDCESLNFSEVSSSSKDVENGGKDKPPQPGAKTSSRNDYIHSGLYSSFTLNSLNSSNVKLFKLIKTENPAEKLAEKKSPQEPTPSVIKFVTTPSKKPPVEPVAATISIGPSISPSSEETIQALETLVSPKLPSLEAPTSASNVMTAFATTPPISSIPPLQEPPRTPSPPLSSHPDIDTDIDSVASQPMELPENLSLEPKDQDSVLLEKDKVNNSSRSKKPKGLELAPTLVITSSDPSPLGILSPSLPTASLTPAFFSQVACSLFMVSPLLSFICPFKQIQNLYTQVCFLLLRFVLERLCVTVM
# Summary of the method: as §1
# ETV2 = molecular target: T10, ETV2 (Homo sapiens, UniProt O00321 1-342); settings: protein: recombinant; tags: N-terminal GST; dsDNA, one strand shown
# T10 sequence: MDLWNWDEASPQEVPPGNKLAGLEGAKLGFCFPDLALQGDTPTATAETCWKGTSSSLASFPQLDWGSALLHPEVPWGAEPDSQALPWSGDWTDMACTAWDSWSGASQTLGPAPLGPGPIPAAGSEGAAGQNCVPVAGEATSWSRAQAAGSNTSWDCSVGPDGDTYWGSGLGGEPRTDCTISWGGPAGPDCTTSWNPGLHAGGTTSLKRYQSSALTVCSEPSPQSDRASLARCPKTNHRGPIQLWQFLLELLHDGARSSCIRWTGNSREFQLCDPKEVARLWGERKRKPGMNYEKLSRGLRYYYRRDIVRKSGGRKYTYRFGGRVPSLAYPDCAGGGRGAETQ
# Summary of the method: as §1
# ELF3 = molecular target: T11, ELF3 (Homo sapiens, UniProt P78545 1-371); settings: protein: recombinant; tags: N-terminal GST; dsDNA, one strand shown
# T11 sequence: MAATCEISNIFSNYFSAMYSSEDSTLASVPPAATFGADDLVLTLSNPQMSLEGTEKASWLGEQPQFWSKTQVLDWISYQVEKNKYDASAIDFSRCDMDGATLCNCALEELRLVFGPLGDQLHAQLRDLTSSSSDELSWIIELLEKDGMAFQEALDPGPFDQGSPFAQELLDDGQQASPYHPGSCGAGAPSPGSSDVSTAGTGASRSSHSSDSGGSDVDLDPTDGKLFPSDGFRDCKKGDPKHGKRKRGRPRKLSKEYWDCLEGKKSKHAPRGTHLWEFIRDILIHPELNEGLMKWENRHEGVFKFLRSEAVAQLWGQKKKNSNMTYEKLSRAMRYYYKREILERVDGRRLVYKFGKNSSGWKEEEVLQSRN
# Summary of the method: as §1
# ETV1 = ETV1 (Homo sapiens, UniProt P50549 1-477); settings: protein: recombinant; tags: N-terminal GST; dsDNA, one strand shown
# Summary of the method: as §1
# Chain of ELF1 (P32519 whole entry): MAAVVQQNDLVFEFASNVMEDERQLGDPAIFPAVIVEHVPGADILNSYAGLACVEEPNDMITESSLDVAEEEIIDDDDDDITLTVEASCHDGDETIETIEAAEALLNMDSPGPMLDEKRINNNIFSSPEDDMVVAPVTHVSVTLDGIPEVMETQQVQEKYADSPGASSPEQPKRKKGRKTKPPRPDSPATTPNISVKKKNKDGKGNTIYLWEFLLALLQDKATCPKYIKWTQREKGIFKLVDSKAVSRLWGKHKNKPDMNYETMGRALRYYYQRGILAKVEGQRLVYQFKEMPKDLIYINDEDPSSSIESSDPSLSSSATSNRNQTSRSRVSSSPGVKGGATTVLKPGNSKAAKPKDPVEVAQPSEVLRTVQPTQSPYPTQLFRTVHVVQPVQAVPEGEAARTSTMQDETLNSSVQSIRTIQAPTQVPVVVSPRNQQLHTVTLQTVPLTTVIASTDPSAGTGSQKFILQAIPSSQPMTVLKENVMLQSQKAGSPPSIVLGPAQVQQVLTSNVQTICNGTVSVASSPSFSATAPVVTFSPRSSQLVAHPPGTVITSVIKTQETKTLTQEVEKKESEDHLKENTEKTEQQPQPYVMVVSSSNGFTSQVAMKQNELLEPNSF
# Chain of SPIB (Q01892 whole entry): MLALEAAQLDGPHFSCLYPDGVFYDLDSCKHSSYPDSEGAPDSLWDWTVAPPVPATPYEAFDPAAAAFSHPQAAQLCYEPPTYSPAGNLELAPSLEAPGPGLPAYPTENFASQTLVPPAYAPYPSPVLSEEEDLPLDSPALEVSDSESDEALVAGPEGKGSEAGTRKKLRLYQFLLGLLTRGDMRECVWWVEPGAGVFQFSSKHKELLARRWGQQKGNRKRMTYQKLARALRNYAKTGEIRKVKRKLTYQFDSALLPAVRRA
# Chain of ETV5 (P41161 whole entry): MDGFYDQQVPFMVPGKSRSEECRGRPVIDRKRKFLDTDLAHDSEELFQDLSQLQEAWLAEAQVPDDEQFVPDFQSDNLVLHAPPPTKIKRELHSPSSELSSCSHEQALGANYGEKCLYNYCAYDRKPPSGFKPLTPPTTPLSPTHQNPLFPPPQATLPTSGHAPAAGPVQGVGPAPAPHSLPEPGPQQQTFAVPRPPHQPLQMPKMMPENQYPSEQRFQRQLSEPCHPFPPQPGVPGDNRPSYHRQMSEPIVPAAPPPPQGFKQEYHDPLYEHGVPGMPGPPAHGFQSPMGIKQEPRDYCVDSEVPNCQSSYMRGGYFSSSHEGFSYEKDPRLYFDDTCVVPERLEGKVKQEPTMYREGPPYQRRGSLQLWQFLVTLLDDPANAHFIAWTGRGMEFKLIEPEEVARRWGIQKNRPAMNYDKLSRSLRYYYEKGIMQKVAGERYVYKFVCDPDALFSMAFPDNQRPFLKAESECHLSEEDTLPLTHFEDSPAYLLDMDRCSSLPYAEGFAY
# Chain of ELF4 (Q99607 whole entry): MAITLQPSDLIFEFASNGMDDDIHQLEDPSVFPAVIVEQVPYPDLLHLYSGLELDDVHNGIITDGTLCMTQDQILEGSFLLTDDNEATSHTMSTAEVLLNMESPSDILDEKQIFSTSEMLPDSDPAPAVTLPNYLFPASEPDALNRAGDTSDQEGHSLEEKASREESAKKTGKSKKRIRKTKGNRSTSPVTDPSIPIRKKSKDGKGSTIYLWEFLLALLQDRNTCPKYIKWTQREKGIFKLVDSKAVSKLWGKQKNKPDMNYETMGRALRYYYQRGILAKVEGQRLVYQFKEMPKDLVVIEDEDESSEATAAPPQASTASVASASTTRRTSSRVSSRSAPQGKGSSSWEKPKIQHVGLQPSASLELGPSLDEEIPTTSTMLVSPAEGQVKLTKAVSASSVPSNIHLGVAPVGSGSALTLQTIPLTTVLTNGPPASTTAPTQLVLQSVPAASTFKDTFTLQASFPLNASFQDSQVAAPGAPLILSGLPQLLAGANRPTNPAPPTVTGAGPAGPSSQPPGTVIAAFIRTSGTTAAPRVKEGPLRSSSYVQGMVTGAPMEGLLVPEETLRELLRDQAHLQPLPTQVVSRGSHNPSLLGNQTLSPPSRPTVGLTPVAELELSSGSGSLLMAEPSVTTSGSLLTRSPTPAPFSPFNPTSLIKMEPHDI
# Chain of HSF1 (Q00613 whole entry): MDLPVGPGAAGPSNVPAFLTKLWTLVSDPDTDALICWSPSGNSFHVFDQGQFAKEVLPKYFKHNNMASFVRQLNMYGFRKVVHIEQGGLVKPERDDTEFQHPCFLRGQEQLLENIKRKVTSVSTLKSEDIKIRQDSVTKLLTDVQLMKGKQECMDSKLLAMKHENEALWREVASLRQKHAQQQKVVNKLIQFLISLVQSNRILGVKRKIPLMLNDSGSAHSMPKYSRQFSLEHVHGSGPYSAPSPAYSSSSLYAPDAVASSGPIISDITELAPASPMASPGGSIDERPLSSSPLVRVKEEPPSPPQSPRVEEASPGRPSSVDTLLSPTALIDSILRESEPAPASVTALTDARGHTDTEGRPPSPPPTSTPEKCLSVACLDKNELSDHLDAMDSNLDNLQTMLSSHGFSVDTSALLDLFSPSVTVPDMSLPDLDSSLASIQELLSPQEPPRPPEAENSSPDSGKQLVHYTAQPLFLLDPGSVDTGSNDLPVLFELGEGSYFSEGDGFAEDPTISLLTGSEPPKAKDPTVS
# Chain of ETV1 (P50549 whole entry): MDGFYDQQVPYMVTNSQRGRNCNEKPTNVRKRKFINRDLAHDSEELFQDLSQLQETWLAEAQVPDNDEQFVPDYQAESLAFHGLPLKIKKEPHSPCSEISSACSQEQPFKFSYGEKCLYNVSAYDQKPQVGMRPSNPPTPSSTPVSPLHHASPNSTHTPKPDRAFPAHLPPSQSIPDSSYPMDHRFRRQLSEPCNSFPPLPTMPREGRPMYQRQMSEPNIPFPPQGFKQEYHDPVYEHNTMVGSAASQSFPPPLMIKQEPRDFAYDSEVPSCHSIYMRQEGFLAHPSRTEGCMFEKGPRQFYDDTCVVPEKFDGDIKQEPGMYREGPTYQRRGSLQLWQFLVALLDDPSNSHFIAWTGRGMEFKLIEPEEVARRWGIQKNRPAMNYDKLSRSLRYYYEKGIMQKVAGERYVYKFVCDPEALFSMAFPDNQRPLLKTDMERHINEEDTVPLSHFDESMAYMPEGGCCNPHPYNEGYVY
sequence,measurement,setting,value
GAAAAA,binding signal,FLI1,"1.07 fold enrichment (6-mer frequency, TF over GST control)"
same,binding signal,ELK1,"1.13 fold enrichment (6-mer frequency, TF over GST control)"
same,binding signal,GABPA,"1.11 fold enrichment (6-mer frequency, TF over GST control)"
same,binding signal,ERG,"1.14 fold enrichment (6-mer frequency, TF over GST control)"
same,binding signal,ELF1,"1.1 fold enrichment (6-mer frequency, TF over GST control)"
same,binding signal,EHF,"1.2 fold enrichment (6-mer frequency, TF over GST control)"
same,binding signal,SPI1,"1.21 fold enrichment (6-mer frequency, TF over GST control)"
same,binding signal,SPIB,"1.18 fold enrichment (6-mer frequency, TF over GST control)"
same,binding signal,ELK3,"1.21 fold enrichment (6-mer frequency, TF over GST control)"
same,binding signal,FEV,"1.09 fold enrichment (6-mer frequency, TF over GST control)"
same,binding signal,ETV5,"1.13 fold enrichment (6-mer frequency, TF over GST control)"
same,binding signal,HSF1,"1.41 fold enrichment (6-mer frequency, TF over GST control)"
same,binding signal,SPIC,"1.15 fold enrichment (6-mer frequency, TF over GST control)"
same,binding signal,ELF4,"1.17 fold enrichment (6-mer frequency, TF over GST control)"
same,binding signal,ELK4,"1.09 fold enrichment (6-mer frequency, TF over GST control)"
same,binding signal,ETV2,"1.15 fold enrichment (6-mer frequency, TF over GST control)"
same,binding signal,ELF3,"1.2 fold enrichment (6-mer frequency, TF over GST control)"
same,binding signal,ETV1,"1.09 fold enrichment (6-mer frequency, TF over GST control)"
